The results in this text go back to PubChem BioAssay (NCI).

The structures appear in SMILES notation. About 83,000 compounds went through this panel and 20% of them were active in at least one assay; those are over-represented in the sample as a whole.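 Assay: single dose, 48 h. Readout: percent growth (0 = no net growth; negative = cell death). Active: <10.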 Values without a mark were called inactive. Calls of active or inactive are those of the source.

Test systems include T-47D breast; BT-549 breast; MDA-MB-435 melanoma; SW-620 colon; MCF7 breast; HCT-116 colon; KM12 colon.
What all share (assay): NCI-60 one-dose screen, 48 h (100 = growth as untreated, 0 = no growth, -100 = all killed)
Holding throughout (details): 10 µM unless noted

Take `COc1cc(-c2nc(C(=O)NCC(=O)NO)nn2-c2ccc(Cl)cc2)cc(OC)c1OC`: the growth in the assay on T-47D breast was 88.2%; with BT-549 breast, 105%; in the assay with MDA-MB-435 melanoma it was 100%; in the assay with SW-620 colon, 97.1%; in the assay on MCF7 breast it was 92.2%; in the assay on HCT-116 colon it was 101%. For the same compound, the growth in the assay on KM12 colon is 95.9%.
Regarding `C=C1C(=O)O[C@H]2[C@H]1CC/C(C=Nc1ccc(C(F)(F)F)cc1N)=C\CC[C@@]1(C)O[C@@H]21`, the growth is 14.8% in the assay on T-47D breast; 16.3% in the assay with BT-549 breast; 0.426% (active) in the assay with MDA-MB-435 melanoma; -32% (active) in the assay on SW-620 colon; 10.7% in the assay on MCF7 breast; -77.1% (active) with HCT-116 colon. Further, the growth in the assay on KM12 colon was 20.3%.
With `CC(=O)O[C@H]1C(=O)[C@@]2(C)[C@H]([C@H](OC(=O)c3ccccc3)[C@]3(O)C[C@H](OC(=O)[C@H](OC(=O)CCC(=O)OC4CCC(S/N=C(N)/N=C(\N)N(C)C)CC4)[C@@H](NC(=O)c4ccccc4)c4ccccc4)C(C)=C1C3(C)C)[C@]1(OC(C)=O)CO[C@@H]1C[C@@H]2O` (some centres not stated), the growth with T-47D breast was 46.7%; in the assay with BT-549 breast, 35.9%; in the assay on MDA-MB-435 melanoma, 5.75% (active); with SW-620 colon, 41.7%; in the assay on MCF7 breast, 19.3%; in the assay on HCT-116 colon, 6.14% (active). Moreover, the growth in the assay on KM12 colon was 10.7%.
On to `COc1ccc(-c2nnc(SCC(=O)c3ccc(Cl)cc3)o2)cc1`, for which the growth in the assay on T-47D breast was 89.6%; in the assay with BT-549 breast it was 105%; in the assay on MDA-MB-435 melanoma it was 108%; with SW-620 colon, 107%; in the assay with MCF7 breast, 108%; in the assay with HCT-116 colon, 107%. Further, in the assay with KM12 colon, the growth was 102%.
In the case of `Cc1cc(C)nc(SC2=C(Nc3cc(Cl)ccc3O)C(=O)N(Cc3ccccc3)C2=O)n1`, the growth is 60.8% [30 µM] with T-47D breast; 85.2% [30 µM] in the assay with BT-549 breast; 71.6% [30 µM] in the assay with MDA-MB-435 melanoma; 91.8% [30 µM] with SW-620 colon; 46.4% [30 µM] in the assay on MCF7 breast; 83% [30 µM] in the assay with HCT-116 colon. Besides, the growth with KM12 colon is -23.1% [30 µM] (active).
`CN1CCN(c2ccc3nc(-c4ccc(OCCCCN5CCN(CCCCN6C(=O)c7cccc8cccc(c78)C6=O)CC5)cc4)[nH]c3c2)CC1`: the growth with T-47D breast was 36.1%; in the assay with BT-549 breast, 47%; in the assay with MDA-MB-435 melanoma it was 65.9%; in the assay on SW-620 colon, 84.2%; in the assay on MCF7 breast, 68.5%; in the assay with HCT-116 colon it was 45.9%. Further, in the assay with KM12 colon, the growth was 86.8%.
In the case of `OC(COc1cccc2ccccc12)CN1CCN(c2ccccc2Cl)CC1` (configuration not stated), the growth was 74.5% in the assay with T-47D breast; 106% in the assay on BT-549 breast; 100% in the assay with MDA-MB-435 melanoma; 88.5% with SW-620 colon; 105% in the assay on MCF7 breast; 71.4% in the assay on HCT-116 colon. The growth with KM12 colon is 99.7%.
With `C(=C\c1nccc2c1[nH]c1ccccc12)/c1ccccc1`, the growth in the assay on T-47D breast was 29.8%; in the assay on BT-549 breast, 10.9%; in the assay with MDA-MB-435 melanoma, -38.9% (active); in the assay with SW-620 colon, 14.8%; with MCF7 breast, 8.84% (active); in the assay on HCT-116 colon, 21.5%. Also, in the assay with KM12 colon, the growth was 15.6%.
Consider `NC(=NCCCC1(c2ccccc2)CCCC1)Nc1ccc(Cl)cc1`, for which the growth in the assay on T-47D breast is 3.02% (active); in the assay on BT-549 breast, 86.8%; in the assay on MDA-MB-435 melanoma, 10.9%; with SW-620 colon it was -32.9% (active); in the assay on MCF7 breast, 12.4%; with HCT-116 colon, 0.509% (active). In the assay on KM12 colon, the growth is 15.2%.
For `COc1ccc(CN2c3ccccc3Sc3ccccc32)cc1O`, the growth in the assay with T-47D breast is 27.5%; in the assay on BT-549 breast, 54.5%; in the assay on MDA-MB-435 melanoma, 0.932% (active); in the assay with SW-620 colon, 31%; in the assay with MCF7 breast it was 26%; with HCT-116 colon, 12.9%. The growth with KM12 colon is 17.6%.
With `COc1ccc(C(=O)COc2cccc(/C=C3\CSc4ccccc4C3=O)c2)cc1`, the growth with T-47D breast is 69.7%; with BT-549 breast it was -74.8% (active); in the assay with MDA-MB-435 melanoma, -21.1% (active); in the assay on SW-620 colon, -96.9% (active); in the assay with MCF7 breast, -79.8% (active); with HCT-116 colon it was -87.5% (active). The growth in the assay on KM12 colon is -77.3% (active).
For the compound `COc1cccc(-c2nc(SCC(=O)Nc3ccc(C(=O)/C=C/c4ccc(OC)c(OC)c4)cc3)[nH]c(=O)c2C#N)c1`, the growth in the assay on T-47D breast is 78.1%; in the assay with BT-549 breast, 85.4%; with MDA-MB-435 melanoma, 92.3%; with SW-620 colon, 112%; in the assay on MCF7 breast, 82.4%; in the assay with HCT-116 colon, 77.7%. For the same compound, the growth in the assay on KM12 colon is 81.5%.
In the case of `O=C1c2cccc3cccc(c23)C(=O)N1CCCCCN1CCN(CCCCCOc2ccc(-c3nc4ccc(N5CCOCC5)cc4[nH]3)cc2)CC1`, the growth is 0.907% (active) with T-47D breast; 29.9% in the assay on BT-549 breast; 36.4% in the assay on MDA-MB-435 melanoma; 17.1% in the assay on SW-620 colon; -25.7% (active) in the assay on MCF7 breast; 73% in the assay on HCT-116 colon. Besides, the growth with KM12 colon is 20.6%.
Turning to `CCCc1cc(=O)n2c(C(=O)Nc3ccc(F)cc3)c(C(=O)Nc3ccc(F)cc3)sc2n1`, the growth with T-47D breast is 97.1% [30 µM]; with BT-549 breast, 78.4% [30 µM]; in the assay on MDA-MB-435 melanoma, 83% [30 µM]; in the assay with SW-620 colon, 82.9% [30 µM]; with MCF7 breast it was 62.6% [30 µM]; in the assay on HCT-116 colon, 38.1% [30 µM]. Further, the growth in the assay with KM12 colon was 84.9% [30 µM].
Consider `O=C1NC(=O)C(c2ccc(Cl)cc2Cl)N1` (configuration not stated), for which the growth in the assay on T-47D breast is 111%; in the assay on BT-549 breast, 122%; in the assay with MDA-MB-435 melanoma, 113%; in the assay with SW-620 colon, 106%; in the assay with MCF7 breast, 101%; with HCT-116 colon it was 103%. In addition, the growth with KM12 colon is 104%.
Regarding `COc1cc2c(cc1O)CC[C@@H]1[C@@H]2CC[C@]2(C)[C@@H](NCCN(C)C)CC[C@@H]12`, the growth in the assay with T-47D breast was -64.5% (active); in the assay with BT-549 breast it was -84.3% (active); with MDA-MB-435 melanoma, -78.9% (active); with SW-620 colon it was -80.4% (active); in the assay on MCF7 breast, -75.8% (active); with HCT-116 colon it was -90.6% (active). The growth in the assay on KM12 colon was -82.4% (active).
